The values below come from ChEMBL document CHEMBL4513216, “Probing the Open Global Health Chemical Diversity Library for Multistage-Active Starting Points for Next-Generation Antimalarials” (ACS Infect Dis, 2020).

The whole screen tested about 68,000 compounds, of which about 2,700 (4%) showed an effect of 50% or more. The full list was thinned out, with strong results kept by preference.

The subject of the test is Plasmodium berghei. The experiment in a line: Screen against P. berghei liver stage (PbLuc), transformed with Luciferase, at 2uM. The test is classed as functional, HepG2. As to conditions: tested at 2 uM.
Turning to `CNc1cncc(C2CCCN2S(=O)(=O)c2ccc(F)cc2)n1` (configuration not stated), the INHIBITION stood at 2.8%.
The figure for `O=C1[C@@H]2CCN(Cc3ccoc3)C[C@@H]2OCCN1Cc1cccnc1` is -32.67%; for `CCCC(=O)N1CCC(c2nn(C)c(=O)n2-c2ccccc2)CC1` it is 60.64%; for `FC(F)(F)c1cccc(N2CCC(NCc3cccnc3)CC2)c1` it is 47.23%.
The figure for `Cc1nnc(C2Cc3ccccc3CN2Cc2ncc(Cl)n2C)o1` (configuration not stated) is 27.59%; for `Cc1nc(C(=O)N2CCN(C(C)c3ccccc3F)CC2)cs1` (configuration not stated) it is 19.06%; for `CN(Cc1ccc(Cl)s1)C(=O)Cn1nc(-c2ccc(F)cc2)oc1=O` it is 14.82%.
The figure for `COc1ccnc(N2CCN(Cc3ncc(C(C)(C)C)o3)CC2)n1` is 2.67%; for `O=C(Nc1ccc(F)cc1)C(c1ccccc1)N1CCOCC1` (configuration not stated) it is 71.1%.
Regarding `CN(C)CCN1C(=O)CC[C@@H]2[C@H]1CCN2C(=O)c1ccc(C#N)cc1`, the INHIBITION was found to be 33.35%.
On to `Cn1cccc1C(=O)NC(C)(C(N)=O)c1cccc(C(F)(F)F)c1` (configuration not stated), for which the INHIBITION was determined as -23.95%.
The figure for `Cc1cc(NC(=O)c2ccc(F)cc2Cl)n(C)n1` is 56.53%.
The figure for `O=C(c1cccnc1O)N1CCN(Cc2ccccc2F)CC1` is -24.15%; for `Cc1ocnc1C(=O)N1CCCC1c1ccc(C(=O)N2CCSCC2)s1` (configuration not stated) it is 9.31%.
The same measure for `Cc1ccc(-n2cc(C(=O)N3CCCC(n4cccn4)C3)nn2)cc1` (configuration not stated): 18.59%.
In the case of `CCc1cnc(N2CCc3ncnc(N4CCN(C)CC4)c3CC2)nc1`, the INHIBITION is -64.85%.
The figure for `Cc1ncsc1C(=O)NC1CCN(c2ncccc2C#N)CC1` is -4.58%; for `Nc1ncc(-c2csc(NC(=O)C[C@H]3COCCN3)n2)cn1` it is 62.99%; for `Cc1c(F)cccc1S(=O)(=O)NCCN` it is 39.23%.
The same measure for `NC1CCCCN(Cc2cc(-c3ccccc3OC(F)(F)F)no2)C1` (configuration not stated): 28.63%; for `COc1cc(F)ccc1C(C(=O)O)N(C)Cc1ccon1` (configuration not stated): 12.55%.
The figure for `COC(=O)CCC(=O)NC(C)Cc1ccccc1Br` (configuration not stated) is 2.7%; for `CCc1nnc(C(C)N2CCN(CCC(=O)NC3CC3)CC2)o1` (configuration not stated) it is 35.61%.
Take `Cc1sc2nc(CCN)nc(N3CCS(=O)(=O)CC3)c2c1C`: the INHIBITION was determined as 60.04%.
The same measure for `CC(C)c1nc(C2CCCN2C(=O)c2ccc(N(C)C)nn2)no1` (configuration not stated): -9.66%; for `CC(C)c1nc(C2CCCN2c2ccnc(C3CCCC3)n2)no1` (configuration not stated): 14.92%; for `CC(NC(=O)N1CCN(c2cccs2)CC1)c1ccc(C#N)cc1` (configuration not stated): 16.79%.
The figure for `CCOc1cccc(C(=O)Nc2ccn(CC)n2)c1` is 6.64%.
For `COC(=O)C(c1cc(F)ccc1F)N(C)C(=O)c1cnccn1` (configuration not stated), the INHIBITION was -27.5%.
On to `CC(C)NC(=O)NCCCc1cccc(F)c1`, for which the INHIBITION is reported as 78.96%.
The figure for `COCCCn1cnnc1C(C)NC(=O)c1[nH]c2ccc(C)cc2c1C` (configuration not stated) is 23.6%; for `COc1c[nH]c(C(=O)N2CCN(c3cccc(Cl)c3)CC2)cc1=O` it is 22.88%.
The same measure for `CCc1cc(N(C)Cc2[nH]nc3c2CCC3)nc(N2CCOCC2)n1`: 33.9%; for `COc1cc(N2C[C@H]3CCC[C@@H](CN4CCOCC4)[C@H]3C2)ncn1`: 36.75%.
`Cc1cnc(C)c(N2CCC(c3nnc(CN(C)C)n3C3CC3)CC2)n1`: the INHIBITION worked out at -13.88%.
The same measure for `CC(c1ccco1)N(C(=O)COc1ccc(C#N)cc1)C1CC1` (configuration not stated): 41.03%; for `COc1ccc(C(C)NC(=O)Nc2nnc(C)s2)c(OC)c1` (configuration not stated): 58.69%; for `O=C(c1cccc(Cl)c1)N1CC[C@H]2[C@H]1CCN2CC1CCOCC1`: 49.03%.
The same measure for `COCC(=O)N1CCC(c2ccc(OC)cc2)C1` (configuration not stated): 56.21%.
The same measure for `CCn1nnc2c1C(COCCN(C)C)CN(S(=O)(=O)CC)C2` (configuration not stated): 29.19%; for `NC(=O)c1cc(-n2cc(-c3cccc(C(=O)O)c3)cn2)cs1`: 29.13%; for `Nc1cc2c(nn1)CCN(C(=O)c1csc(-c3cccs3)n1)C2`: 38.67%.
Take `COCCCN(C)C(=O)c1cccc(Nc2cnccn2)c1`: the INHIBITION is -5.53%.
The same measure for `Cc1nn(CC(=O)Nc2ccc(F)cc2)c(N)c1C#N`: 58.12%; for `Cn1ccc(C(=O)Nc2cccc(-c3ccc4c(c3)CCO4)n2)cc1=O`: -17.18%; for `CNc1cccc(C2CCCN(C(=O)c3cnccn3)C2)n1` (configuration not stated): 36.98%.
Turning to `CC(C)Nc1cccc(CC2CCN(S(C)(=O)=O)CC2)n1`, the INHIBITION was determined as 52.82%.
For `COC(=O)NCC(=O)N1CCCn2nc(CN3CC[C@H](F)C3)cc2C1`, the INHIBITION is 52.85%.
Turning to `COC(=O)c1ccc(N(C)C2CCC2)nn1`, the INHIBITION is on record as 24.36%.
The same measure for `O=C(CC1CCN(c2cccnn2)CC1)NCCO`: 68.96%; for `N#Cc1c(N)nc2c(c1-c1c[nH]nc1C1CCCCC1)COCC2`: -64.94%; for `CC(C)(C)CC(=O)N1CC[C@@H]2[C@H](CC1)N(S(C)(=O)=O)CCS2(=O)=O`: -16.93%.
The same measure for `Cc1cc(C)n(C2CN(Cc3noc(C4CC4)n3)C2)n1`: -14.28%; for `Cn1cc(N2CC3(CCN(Cc4cccnc4)CC3)OCC2=O)cn1`: 54.44%; for `CN1CC2(CCCN(Cc3nnc(-c4ccco4)o3)CC2)OC1=O` (configuration not stated): 16.82%.
The figure for `CCCn1c(O)nnc1SCC1OCCc2ccccc21` (configuration not stated) is -10.86%.
On to `CN1CCCC(CCC(=O)N2CCc3c(nc(CC4CC4)[nH]c3=O)C2)C1` (configuration not stated), for which the INHIBITION is recorded as 10.1%.
For the compound `CC(C)(C)CC(=O)NCC(=O)NCC(O)c1ccc2ccccc2c1` (configuration not stated), the INHIBITION is -29.53%.
For the compound `O[C@@H]1C[C@@H](c2nc(Cc3ccccc3)no2)N(Cc2ccc(F)cc2)C1`, the INHIBITION is reported as 30.63%.
The same measure for `COCCN(Cc1cccc(OCCO)c1)Cc1ccccc1F`: 58.42%.
In the case of `Cc1ccc(CN2CCN(c3ncccc3Cl)CC2CCO)cc1` (configuration not stated), the INHIBITION was found to be -87.47%.
The same measure for `Cc1ccc(-c2nc(CN3CCOC(Cn4cccn4)C3)co2)cc1` (configuration not stated): 1.02%; for `NCCN1CCC(c2nnc(Cn3ccnc3)n2C2CC2)CC1`: 52.08%; for `Cc1ccsc1C(=O)NC1CCN(c2cnn(C)c2)C1=O` (configuration not stated): 20.14%.
For the compound `O=S(=O)(c1cccc(F)c1)N1C[C@H]2CC[C@@H](C1)N(Cc1ccccc1)C2`, the INHIBITION is recorded as -13.58%.
With `CC[C@@H]1N(CC2CCOCC2)CCC[C@]12CCC(=O)N2`, the INHIBITION came to 20.88%.
The same measure for `O=C(c1ccoc1)N1CCOCC2(CCN(Cc3cccs3)C2)C1` (configuration not stated): 3.11%; for `CCCn1nccc1C(=O)Nc1nc(C)c(C)s1`: -44.44%; for `CCn1ccnc1CN1CCN(CC(=O)NC(C2CC2)C2CC2)CC1`: 29.19%.
Take `Cc1n[nH]c(=O)c2c(NC(=O)CN3CCC(O)CC3)oc(C)c12`: the INHIBITION is given as 5.72%.
For `N#Cc1cccc(OCCN2CCCC2C(=O)N2CCSCC2)c1` (configuration not stated), the INHIBITION is 9.04%.
As for `O=C1CCSCC(C(=O)N2CCCCC2)N1` (configuration not stated), the INHIBITION was 39.58%.
